Test results as given in PubChem BioAssay AID588335 (The Scripps Research Institute Molecular Screening Center, 2011).
Screen size: about 360,000 compounds; about 4,500 (1.2%) were called active. Many of the other results were omitted from the sample, so actives are more common in it than they were. Unmarked numbers belong to inactive results. Rule as the data show it: active = inhibition above about 30%; inactive = the rest.

Assay: inhibition of GDH and TPI enzymes – biochemical, absorbance, full deck, artefact control for M. tuberculosis FBA inhibitor project, primary screen (AID 588335);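 also: 0% = DMSO wells and 100% = wells lacking the enzyme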
Settings: GDH-TPI coupled enzyme counterscreen, NADH absorbance; at 4.8 µM; hits give high values

| SMILES | inhibition |
| --- | --- |
| CCOC(=O)c1ccc(N/C(=N/S(=O)(=O)c2ccccc2)c2ccccc2)cc1 | 10.9% |
| NS(=O)(=O)c1ccc(NC(=O)COC(=O)CCc2c[nH]c3ccccc23)cc1 | 4.09% |
| CCCCn1c(O)c(N=NC(=O)Cn2c(C(F)(F)F)nc3ccccc32)c2ccccc21 | -14.8% |
| Cc1cc(=O)oc2cc(NC(=O)C3CC(=O)N(Cc4ccccc4)C3)ccc12 (stereo not given) | 19.6% |
| O=C(O)c1ccc2c(=O)n3c(nc2c1)/C(=C/c1ccc(Cl)c([N+](=O)[O-])c1)CC3 | -3.69% |
| O=C(/C=C/Nc1ccccc1)c1cnc(-c2ccccc2)s1 | 3.77% |
| Cc1ccc(NC(=O)C2CCN(S(=O)(=O)c3ccc4c(c3)NC(=O)CO4)CC2)cc1C | -3.15% |
| CCO[C@@H]1OC(C(N)=O)=C[C@H](c2ccc(Br)cc2)[C@H]1CCCO | -4.48% |
| Cc1c(NS(=O)(=O)c2cccc(C(=O)Nc3ccc(SC(F)F)cc3)c2)c(=O)n(-c2ccccc2)n1C | 0.43% |
| O=C1CCCC2=C1C(c1cccs1)n1nc(SCc3ccccc3)nc1N2 (stereo not given) | 19.9% |
| Cc1ccc(C(=O)N[C@H](C(=O)N2CCN(c3ncccn3)CC2)C(C)C)cc1 | 4.42% |
| Cc1ccc(NC(=O)c2ccc(Oc3ncccn3)cc2)cc1 | 11.6% |
| COC(=O)Cn1c(O)c(N=NC(=O)OC)c2ccccc21 | 31.6% (active) |
| Cc1nc(-c2ccc(Cl)cc2)sc1C(=O)CBr | 22.6% |
| O=C(NCc1ccc2c(c1)OCO2)c1cc2c(s1)CS(=O)(=O)C2 | 3.7% |
| COc1ccc(C(=O)CSc2n[nH]c(N)n2)cc1 | 4% |
| O=C(N/N=C/C=C/c1ccco1)c1cccs1 | 46.5% (active) |
| c1ccc(-c2nnc3n2NC(c2ccc4c(c2)OCO4)S3)cc1 (stereo not given) | 17.1% |
| CNC(=O)/C(=C\C=C\c1ccccc1)NC(=O)c1ccc([N+](=O)[O-])cc1 | 39.1% (active) |
| N#C/C(C(=S)Nc1ccccc1)=C1/NN=C(N2CCOCC2)N1c1ccccc1 | 6.29% |
| O=C(Oc1cccc(NC2=NS(=O)(=O)c3ccccc32)c1)c1ccncc1 | 0.95% |
| Cc1ccc(S(=O)(=O)N2CCCCC2)cc1C(=O)N1CCN(CCO)CC1 | -15.1% |
| COc1ccc(CN(C)C(C)C(=O)NC2CCCc3ccccc32)cc1 (stereo not given) | -4.42% |

| SMILES | inhibition |
| --- | --- |
| CN(C)/C=C1/C(=O)Nc2ccccc21 | 36.4% (active) |
| CCOC(=O)c1cc(S(=O)(=O)NCCc2ccc(OC)c(OC)c2)cn1C | 1.68% |
| Cc1ccc(C)c(-n2ccnc2SCC(N)=O)c1 | -8.54% |
| CCOC(=O)N/N=C/c1cn(Cc2ccccc2Cl)c2ccccc12 | 17% |
| O=C(CN1C(=O)/C(=C/c2ccccc2F)Sc2ccccc21)NCc1cccnc1 | 12.4% |
| CCCN(c1ccc(C)cc1)c1nc(=O)c2cccnc2s1 | 8.86% |
| COCCN(CCOC)S(=O)(=O)c1ccc(/C(O)=C(\C#N)c2nc3ccccc3[nH]2)cc1 | 42.7% (active) |
| COc1ccc(C(=O)CN2C(=O)NC(C)(c3ccc(C)cc3)C2=O)cc1OC (stereo not given) | -0.32% |
| Cc1cccc(NC(=O)/C=C/c2ccc3c(c2)OCO3)n1 | 28.3% |
| O=C(Nc1ccc(C(=O)O)cc1)/C(=C\c1ccccc1)NC(=O)c1ccc(Br)cc1 | -8.77% |
| C/C(=N\NC(=O)c1cc(-c2ccc(O)cc2)nc2ccccc12)c1cccnc1 | 30.9% (active) |
| O=C(CNC(=O)c1cccnc1)N/N=C/c1cc(Br)c(O)c(Br)c1 | 42% (active) |
| COc1ccc(C2NCCCC2c2ccccc2)cc1 (stereo not given) | -3.45% |
| C=C(C)CNC(=S)/N=c1\scc(C)n1CC | 13.2% |
| O=C(Nc1ccc(Br)c2cccnc12)c1ccc(Cn2cc([N+](=O)[O-])cn2)o1 | 4.69% |
| Cc1cccc(OCC(=O)NCCNC(=O)c2cccnc2)c1 | -7.55% |
| CCOC(=O)c1c(N)sc2c1CCCC2=O | 36% (active) |
| CSc1ccc(/C=C2\NC(=O)NC2=O)cc1 | 27.3% |
| O=C(CCS(=O)(=O)c1cccc2nsnc12)N1CCN(c2ccccc2F)CC1 | 19.6% |
| O=C(O)C1CCCN1S(=O)(=O)c1ccc2c(c1)CCC2 (stereo not given) | -0.82% |
| O=C1N=C(N2CCOCC2)S/C1=C\C=C/c1ccccc1 | 31.1% (active) |
| COc1ccc2oc(C(=O)OCC(=O)N(CC(C)C)c3c(N)n(Cc4ccccc4)c(=O)[nH]c3=O)c(C)c2c1 | -3.6% |
| COc1ccc(OC)c(NC(=O)C2(C)CCN2C(=O)Cc2ccccc2)c1 (stereo not given) | 7.08% |

| SMILES | inhibition |
| --- | --- |
| CCc1ccc(/C=C2\SC(N3CCOCC3)=NC2=O)cc1 | 30.8% (active) |
| CCNC(=O)c1ccc(OCC(=O)Nc2ccc(F)cc2)c(OC)c1 | 0.63% |
| CCOC(=O)N1CCN(C(=O)CSc2nnc(-c3c[nH]c4ccccc34)n2CCOC)CC1 | 21.3% |
| Cc1noc(NS(=O)(=O)c2ccc(N/C=C/C(=O)c3ccccc3)cc2)c1C | 32.3% (active) |
| CCc1cc(=O)oc2c(C)c(OCC(=O)N3CC[C@@]4(O)CCCC[C@H]4C3)ccc12 | 7.84% |
| Cn1c(=O)c2c(-c3cccc(Br)c3)c(C#N)c(N)nc2n(C)c1=O | 32.1% (active) |
| Cc1noc(NS(=O)(=O)c2ccc(NC(=O)C34CCC(CC3)C4)cc2)c1C | -6.12% |
| CC(C)OC(=O)c1ccc(COc2ccc3ccc(=O)oc3c2)o1 | 6.9% |
| CC1(C)C[C@H]2C3=CCC4[C@@]5(C)CC[C@H](O)[C@](C)(CO)C5CC[C@@]4(C)[C@]3(C)C[C@@H](O)[C@@]2(CO)[C@@H](O)[C@@H]1O (stereo not given in full) | 8.82% |
| C[C@@H]1O[C@@H](OC[C@H]2O[C@@H](Oc3c(-c4ccc(O)cc4)oc4cc(O)cc(O)c4c3=O)[C@H](O)[C@@H](O)[C@@H]2O)[C@H](O)[C@H](O)[C@H]1O | 17.6% |
| CC1(C(=O)NS(=O)(=O)c2cccc(F)c2)CCN1C(=O)Cc1ccc(Cl)cc1Cl (stereo not given) | 1.79% |
| O=C(NCc1cccnc1)c1cc(C2CCCN(C(=O)CCCc3ccccc3)C2)on1 (stereo not given) | -5.31% |
| O=C(N/N=C/c1cc(Br)c(O)c([N+](=O)[O-])c1)C(O)(c1ccccc1)c1ccccc1 | 79.3% (active) |
| COc1ccccc1C(=O)Nc1ccnn1C1CCN(C(=O)C(C)(C)C)CC1 | 2.52% |
| O=[N+]([O-])c1ccc2oc(-c3cccc(O)c3)nc2c1 | 15.8% |
| CCCCOc1ccc(N(CC(=O)NCC2CCCO2)C(=O)CCC(=O)Nc2cc(C)ccn2)cc1 (stereo not given) | 12.4% |
| CCN(CC)C(=O)C1CCCN(Cc2cccc(Cl)c2)C1 (stereo not given) | 11.3% |
| COc1ccc(CCC(=O)N2CCN(S(=O)(=O)c3ccc(OC)cc3)CC2)cc1 | 1.81% |
| O=C1/C(=C\c2ccc3c(c2)OCO3)N2CCC1CC2 | 33.3% (active) |
| O=C(NC(=S)Nc1cc(C(F)(F)F)ccc1N1CCOCC1)c1ccc(-c2cccc(Cl)c2)o1 | -2.21% |
| COc1ccc(S(=O)(=O)N2CCCCCC2)cc1NC(=O)Cc1ccc(OC)c(OC)c1 | -2.16% |
| Cc1ccccc1Nc1scc(-c2ccc(Br)cc2)[n+]1-c1ccccc1C | -1.89% |
| O=c1oc2c(CN3CCCCC3)c(O)ccc2c2c1CCCCC2 | 30.6% (active) |

| SMILES | inhibition |
| --- | --- |
| O=C1NC(c2ccccc2)=NC1(Nc1ccccn1)C(F)(F)F (stereo not given) | -8.86% |
| COc1cc(/C=N/NC(=O)c2cccnc2)ccc1OC(=O)c1cccc(Br)c1 | 7.96% |
| Cc1ccc(S(=O)(=O)N2CCCC2CO)cc1 (stereo not given) | -4.78% |
| CC(=O)N1CCc2cc(Br)cc(S(=O)(=O)CCC(=O)Nc3c(C)n(C)n(-c4ccccc4)c3=O)c21 | 0% |
| COCCOC(=O)c1sc(=S)n(CCOC)c1N | 11.4% |
| Cc1cccc(N2CCN(C(=O)CCS(=O)(=O)c3ccc4c(c3)NC(=O)C(C)S4)CC2)c1C (stereo not given) | -2.95% |
| CC1(C(=O)NCc2ccc(F)c(F)c2)Cc2c(-c3ccc4c(c3)OCO4)ccnc2O1 (stereo not given) | 0% |
| CCOC(=O)N1CCN(C(=O)c2ccc3nc4cc(Cl)ccc4c(=O)n3c2)CC1 | -6.67% |
| CCOC(=O)c1c(C)[nH]c(C)c1C(=O)CSc1nc(N)cc(N)n1 | 5.66% |
| CN1CCN(CCNC(=O)Nc2ccc([N+](=O)[O-])cc2)CC1 | 35.1% (active) |
| C=CCOC(=O)C1=C(C)N=C2SCCC(=O)N2C1/C=C/c1ccccc1OC (stereo not given) | 6.07% |
| CC(C)N=C1CCCC1C(=S)SSC(=S)C1CCCC1=NC(C)C (stereo not given) | 32.4% (active) |
| CCCCC(=O)Nc1nc(C)c(-c2csc(Nc3ccc(Cl)cc3)n2)s1 | 11.2% |
| O=S(=O)(c1ccc(SCc2ccc(Br)cc2)nc1)N1CCOCC1 | 0.32% |
| O=C(Cc1ccccc1)Nc1ccc(NC(=O)c2cccnc2)cc1 | -3.47% |
| O=C(Cc1ccccn1)c1ccc(O)cc1O | 33.6% (active) |
| Cc1cc(OC(=O)c2ccccc2)c([N+](=O)[O-])c(=O)[nH]1 | 3.89% |
| CC1(C)CC(=O)c2sc(N)nc2C1 | 20.2% |
| C=CCn1c(CCNC(=O)c2cccs2)n[nH]c1=S | -2.53% |
| CCCc1ccc(OCc2ccc(C(=O)N/N=C/c3cccc([N+](=O)[O-])c3)o2)c(OC)c1 | 3.73% |
| C/C(=N\NC(=S)Nc1ccc(C)cc1)c1cc2ccccc2o1 | 77.5% (active) |
